Assay results as given in article PMC7862700, “An all-to-all approach to the identification of sequence-specific readers for epigenetic DNA modifications on cytosine”.

Key:
Experiment in all cases: DAPPL (digital affinity profiling via proximity ligation, sequencing); 10 mM Tris-HCl pH 7.5, 50 mM NaCl, 1 mM DTT, 4% glycerol, room temperature, 30 min; GST-TFs on glutathione beads, 16-mer random dsDNA library, 0.1% formaldehyde crosslink after washing; high values mean tight binding
FEV = target: T1, FEV (Homo sapiens, UniProt Q99581 1-238); details: protein: recombinant; tags: N-terminal GST; dsDNA, one strand shown
T1 sequence: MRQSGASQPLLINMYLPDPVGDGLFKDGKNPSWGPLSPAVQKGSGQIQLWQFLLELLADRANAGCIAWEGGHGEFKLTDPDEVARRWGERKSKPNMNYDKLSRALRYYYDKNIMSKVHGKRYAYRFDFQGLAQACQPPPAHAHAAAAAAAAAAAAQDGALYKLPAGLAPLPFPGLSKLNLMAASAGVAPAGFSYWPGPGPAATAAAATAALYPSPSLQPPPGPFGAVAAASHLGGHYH
Summary of the method: (§1)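 After expression in yeast as GST fusions, human transcription factors were bound to glutathione beads, DNA-barcoded and mixed with a tag-only sample. The pools were incubated with 200 nmole of a 16-mer random double-stranded DNA library in Tris/NaCl/DTT/glycerol buffer (30 min, room temperature), washed and crosslinked with 0.1% formaldehyde. Proximity ligation with BsaI/T4 ligase ran for 1 h at 37 °C, before PCR amplification and sequencing on an Illumina NextSeq500. Binding signal is a hexamer's read frequency for a factor divided by its frequency for the tag-only sample.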

ETV5 = ETV5 (Homo sapiens, UniProt P41161 1-510); details: protein: recombinant; tags: N-terminal GST; dsDNA, one strand shown
Summary of the method: as §1

HSF1 = HSF1 (Homo sapiens, UniProt Q00613 1-529); details: protein: recombinant; tags: N-terminal GST; chain copies: 3; dsDNA, one strand shown
Summary of the method: as §1

SPIC = target: T2, SPIC (Homo sapiens, UniProt Q8N5J4 1-248); details: protein: recombinant; tags: N-terminal GST; dsDNA, one strand shown
T2 sequence: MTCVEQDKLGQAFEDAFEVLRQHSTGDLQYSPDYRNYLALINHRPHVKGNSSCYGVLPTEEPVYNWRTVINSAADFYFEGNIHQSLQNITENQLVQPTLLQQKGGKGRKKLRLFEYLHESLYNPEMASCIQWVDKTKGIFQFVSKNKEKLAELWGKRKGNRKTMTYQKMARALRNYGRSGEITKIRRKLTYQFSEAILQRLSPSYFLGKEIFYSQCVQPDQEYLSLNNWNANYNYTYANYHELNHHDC
Summary of the method: as §1

ELF4 = ELF4 (Homo sapiens, UniProt Q99607 1-663); details: protein: recombinant; tags: N-terminal GST; dsDNA, one strand shown
Summary of the method: as §1

ELK4 = target: T3, ELK4 (Homo sapiens, UniProt P28324-2 1-405); details: protein: recombinant; tags: N-terminal GST; dsDNA, one strand shown
T3 sequence: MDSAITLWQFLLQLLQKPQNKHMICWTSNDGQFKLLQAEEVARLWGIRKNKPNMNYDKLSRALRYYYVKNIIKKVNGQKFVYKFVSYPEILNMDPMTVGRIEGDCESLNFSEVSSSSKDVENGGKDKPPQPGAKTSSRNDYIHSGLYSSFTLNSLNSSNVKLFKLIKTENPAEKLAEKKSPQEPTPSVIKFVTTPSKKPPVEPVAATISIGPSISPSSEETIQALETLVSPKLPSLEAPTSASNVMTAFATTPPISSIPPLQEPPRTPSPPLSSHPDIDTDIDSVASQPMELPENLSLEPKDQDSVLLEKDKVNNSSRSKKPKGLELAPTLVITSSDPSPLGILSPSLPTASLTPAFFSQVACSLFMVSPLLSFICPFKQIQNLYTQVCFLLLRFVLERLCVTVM
Summary of the method: as §1

ETV2 = target: T4, ETV2 (Homo sapiens, UniProt O00321 1-342); details: protein: recombinant; tags: N-terminal GST; dsDNA, one strand shown
T4 sequence: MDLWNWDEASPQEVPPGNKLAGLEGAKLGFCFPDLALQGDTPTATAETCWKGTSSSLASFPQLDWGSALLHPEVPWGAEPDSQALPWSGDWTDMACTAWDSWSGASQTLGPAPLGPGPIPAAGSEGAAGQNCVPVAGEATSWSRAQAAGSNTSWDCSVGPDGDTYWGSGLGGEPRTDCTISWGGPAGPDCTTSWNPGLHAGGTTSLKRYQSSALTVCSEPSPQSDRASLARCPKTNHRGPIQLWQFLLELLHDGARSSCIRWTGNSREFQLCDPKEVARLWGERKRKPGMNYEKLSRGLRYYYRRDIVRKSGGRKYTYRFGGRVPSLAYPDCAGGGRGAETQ
Summary of the method: as §1

ELF3 = target: T5, ELF3 (Homo sapiens, UniProt P78545 1-371); details: protein: recombinant; tags: N-terminal GST; dsDNA, one strand shown
T5 sequence: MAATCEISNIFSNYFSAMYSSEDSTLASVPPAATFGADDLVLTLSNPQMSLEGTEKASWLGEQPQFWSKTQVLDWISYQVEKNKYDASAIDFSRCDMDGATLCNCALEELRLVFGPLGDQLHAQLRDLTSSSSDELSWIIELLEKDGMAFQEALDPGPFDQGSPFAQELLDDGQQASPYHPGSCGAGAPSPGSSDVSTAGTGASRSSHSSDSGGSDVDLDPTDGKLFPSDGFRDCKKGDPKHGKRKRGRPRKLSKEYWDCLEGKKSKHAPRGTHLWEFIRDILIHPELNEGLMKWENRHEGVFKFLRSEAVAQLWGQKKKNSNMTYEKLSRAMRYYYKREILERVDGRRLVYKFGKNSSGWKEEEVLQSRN
Summary of the method: as §1

CRX = CRX (Homo sapiens, UniProt O43186 1-299); details: protein: recombinant; tags: N-terminal GST; dsDNA, one strand shown
Summary of the method: as §1

ETV1 = ETV1 (Homo sapiens, UniProt P50549 1-477); details: protein: recombinant; tags: N-terminal GST; dsDNA, one strand shown
Summary of the method: as §1

ERF = target: T6, ERF (Homo sapiens, UniProt P50548 1-548); details: protein: recombinant; tags: N-terminal GST; dsDNA, one strand shown
T6 sequence: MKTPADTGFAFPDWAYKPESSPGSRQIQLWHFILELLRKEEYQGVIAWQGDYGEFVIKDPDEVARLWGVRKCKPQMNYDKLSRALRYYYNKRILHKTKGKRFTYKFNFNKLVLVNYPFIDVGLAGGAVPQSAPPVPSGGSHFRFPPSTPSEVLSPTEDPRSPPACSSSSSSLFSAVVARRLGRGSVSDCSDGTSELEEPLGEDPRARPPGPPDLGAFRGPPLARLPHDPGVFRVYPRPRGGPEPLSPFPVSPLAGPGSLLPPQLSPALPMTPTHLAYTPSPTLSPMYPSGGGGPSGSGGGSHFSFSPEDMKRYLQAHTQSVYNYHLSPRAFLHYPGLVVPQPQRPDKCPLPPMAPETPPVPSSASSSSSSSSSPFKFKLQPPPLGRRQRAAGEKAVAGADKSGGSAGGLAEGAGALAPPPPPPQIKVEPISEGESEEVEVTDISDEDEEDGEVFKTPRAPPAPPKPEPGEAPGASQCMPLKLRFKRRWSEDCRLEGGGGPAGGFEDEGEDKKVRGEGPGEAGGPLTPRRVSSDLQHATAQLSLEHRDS
Summary of the method: as §1

ETV3L = target: T7, ETV3L (Homo sapiens, UniProt Q6ZN32 1-361); details: protein: recombinant; tags: N-terminal GST; dsDNA, one strand shown
T7 sequence: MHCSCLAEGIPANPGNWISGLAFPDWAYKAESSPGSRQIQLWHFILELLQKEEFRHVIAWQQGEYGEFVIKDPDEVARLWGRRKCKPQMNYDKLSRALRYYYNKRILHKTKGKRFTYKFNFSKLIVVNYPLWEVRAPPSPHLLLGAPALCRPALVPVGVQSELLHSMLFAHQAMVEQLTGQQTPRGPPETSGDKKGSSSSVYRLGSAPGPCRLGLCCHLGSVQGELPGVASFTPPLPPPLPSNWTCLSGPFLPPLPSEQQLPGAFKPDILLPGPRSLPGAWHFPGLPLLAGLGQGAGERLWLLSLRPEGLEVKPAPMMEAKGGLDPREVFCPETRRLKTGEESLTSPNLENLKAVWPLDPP
Summary of the method: as §1

ETS2 = target: T8, ETS2 (Homo sapiens, UniProt P15036 1-469); details: protein: recombinant; tags: N-terminal GST; dsDNA, one strand shown
T8 sequence: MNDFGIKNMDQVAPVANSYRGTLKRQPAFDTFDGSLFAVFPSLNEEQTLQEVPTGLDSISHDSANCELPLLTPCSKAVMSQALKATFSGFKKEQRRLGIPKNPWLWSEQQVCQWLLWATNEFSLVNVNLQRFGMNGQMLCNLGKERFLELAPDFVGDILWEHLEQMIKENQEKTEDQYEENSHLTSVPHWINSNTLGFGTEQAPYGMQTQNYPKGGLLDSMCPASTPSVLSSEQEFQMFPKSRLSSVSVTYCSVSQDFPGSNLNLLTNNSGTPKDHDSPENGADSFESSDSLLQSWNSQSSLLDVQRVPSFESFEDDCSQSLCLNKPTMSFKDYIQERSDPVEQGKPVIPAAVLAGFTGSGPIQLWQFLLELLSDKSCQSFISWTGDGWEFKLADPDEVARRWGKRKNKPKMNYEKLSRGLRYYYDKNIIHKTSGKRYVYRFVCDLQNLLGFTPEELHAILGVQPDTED
Summary of the method: as §1

SPDEF = target: T9, SPDEF (Homo sapiens, UniProt O95238 1-335); details: protein: recombinant; tags: N-terminal GST; dsDNA, one strand shown
T9 sequence: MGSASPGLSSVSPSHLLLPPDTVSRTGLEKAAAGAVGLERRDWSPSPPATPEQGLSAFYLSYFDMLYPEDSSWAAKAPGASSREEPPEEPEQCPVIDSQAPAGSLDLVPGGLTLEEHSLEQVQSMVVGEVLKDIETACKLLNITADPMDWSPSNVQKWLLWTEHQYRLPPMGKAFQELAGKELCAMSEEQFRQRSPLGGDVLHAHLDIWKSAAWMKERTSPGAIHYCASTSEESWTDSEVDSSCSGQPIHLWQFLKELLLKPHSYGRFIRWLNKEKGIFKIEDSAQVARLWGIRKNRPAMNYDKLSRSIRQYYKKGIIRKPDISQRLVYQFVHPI
Summary of the method: as §1

ETV7 = target: T10, ETV7 (Homo sapiens, UniProt Q9Y603 1-341); details: protein: recombinant; tags: N-terminal GST; dsDNA, one strand shown
T10 sequence: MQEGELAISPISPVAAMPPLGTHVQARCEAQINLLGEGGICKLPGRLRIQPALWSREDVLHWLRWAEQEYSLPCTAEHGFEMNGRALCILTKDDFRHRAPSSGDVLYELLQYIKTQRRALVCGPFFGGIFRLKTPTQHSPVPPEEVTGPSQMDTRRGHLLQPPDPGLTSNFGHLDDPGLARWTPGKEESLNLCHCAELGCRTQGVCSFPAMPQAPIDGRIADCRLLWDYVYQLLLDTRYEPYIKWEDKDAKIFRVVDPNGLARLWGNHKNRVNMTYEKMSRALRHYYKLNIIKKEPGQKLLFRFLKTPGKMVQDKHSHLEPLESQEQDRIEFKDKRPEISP
Summary of the method: as §1

ELF5 = target: T11, ELF5 (Homo sapiens, UniProt Q9UKW6-2 1-255); details: protein: recombinant; tags: N-terminal GST; dsDNA, one strand shown
T11 sequence: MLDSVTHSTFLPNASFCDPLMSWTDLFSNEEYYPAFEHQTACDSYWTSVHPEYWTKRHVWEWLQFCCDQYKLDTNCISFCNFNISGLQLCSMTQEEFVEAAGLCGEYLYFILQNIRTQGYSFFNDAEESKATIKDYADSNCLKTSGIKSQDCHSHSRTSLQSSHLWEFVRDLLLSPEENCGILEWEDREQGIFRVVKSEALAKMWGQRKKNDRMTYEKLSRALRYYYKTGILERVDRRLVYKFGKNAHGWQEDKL
Summary of the method: as §1

ETV3 = target: T12, ETV3 (Homo sapiens, UniProt P41162-2 1-143); details: protein: recombinant; tags: N-terminal GST; dsDNA, one strand shown
T12 sequence: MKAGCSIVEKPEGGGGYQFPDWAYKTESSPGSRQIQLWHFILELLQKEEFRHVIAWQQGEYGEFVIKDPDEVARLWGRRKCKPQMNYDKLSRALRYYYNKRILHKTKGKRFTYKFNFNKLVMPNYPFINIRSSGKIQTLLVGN
Summary of the method: as §1

ETV6 = ETV6 (Homo sapiens, UniProt P41212 1-452); details: protein: recombinant; tags: N-terminal GST; dsDNA, one strand shown
Summary of the method: as §1

CRX, sequence (O43186 whole entry): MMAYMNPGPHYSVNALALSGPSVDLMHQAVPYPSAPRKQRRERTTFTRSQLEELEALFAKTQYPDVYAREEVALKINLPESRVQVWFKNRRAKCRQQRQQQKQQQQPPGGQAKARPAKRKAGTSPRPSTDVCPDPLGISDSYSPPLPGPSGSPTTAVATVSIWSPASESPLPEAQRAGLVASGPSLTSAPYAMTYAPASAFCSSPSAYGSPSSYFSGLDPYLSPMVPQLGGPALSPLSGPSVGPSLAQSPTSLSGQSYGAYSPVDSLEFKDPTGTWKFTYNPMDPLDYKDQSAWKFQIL
ETV1, sequence (P50549 whole entry): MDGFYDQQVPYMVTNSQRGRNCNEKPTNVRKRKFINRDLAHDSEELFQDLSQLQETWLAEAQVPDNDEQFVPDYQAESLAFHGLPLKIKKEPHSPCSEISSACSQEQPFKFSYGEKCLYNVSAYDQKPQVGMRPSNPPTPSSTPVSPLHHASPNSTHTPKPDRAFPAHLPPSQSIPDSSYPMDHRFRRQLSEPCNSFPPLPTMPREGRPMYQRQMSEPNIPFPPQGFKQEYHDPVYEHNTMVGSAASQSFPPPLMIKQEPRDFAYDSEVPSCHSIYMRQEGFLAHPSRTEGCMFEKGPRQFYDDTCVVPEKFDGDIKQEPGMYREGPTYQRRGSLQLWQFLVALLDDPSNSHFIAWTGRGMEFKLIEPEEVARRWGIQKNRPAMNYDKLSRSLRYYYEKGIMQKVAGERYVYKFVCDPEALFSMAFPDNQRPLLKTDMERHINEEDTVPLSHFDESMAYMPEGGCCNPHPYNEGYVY
ELF4, sequence (Q99607 whole entry): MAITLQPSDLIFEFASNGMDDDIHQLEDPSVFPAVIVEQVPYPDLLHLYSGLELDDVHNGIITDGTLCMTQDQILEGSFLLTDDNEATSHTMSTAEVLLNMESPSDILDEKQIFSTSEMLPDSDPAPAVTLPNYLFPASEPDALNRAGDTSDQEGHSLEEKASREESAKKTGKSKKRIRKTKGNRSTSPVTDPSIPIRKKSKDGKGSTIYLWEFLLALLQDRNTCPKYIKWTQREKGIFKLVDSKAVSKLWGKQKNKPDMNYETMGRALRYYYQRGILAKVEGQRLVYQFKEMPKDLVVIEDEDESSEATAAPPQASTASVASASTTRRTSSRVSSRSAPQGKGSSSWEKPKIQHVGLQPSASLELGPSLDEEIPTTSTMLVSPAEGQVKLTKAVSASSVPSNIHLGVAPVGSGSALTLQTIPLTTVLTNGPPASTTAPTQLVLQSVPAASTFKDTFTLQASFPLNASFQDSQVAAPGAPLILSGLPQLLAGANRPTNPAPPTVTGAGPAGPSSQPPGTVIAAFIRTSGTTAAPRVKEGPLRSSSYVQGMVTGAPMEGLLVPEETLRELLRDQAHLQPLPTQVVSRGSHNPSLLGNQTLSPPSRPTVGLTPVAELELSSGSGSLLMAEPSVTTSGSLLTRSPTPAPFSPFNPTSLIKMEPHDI
ETV6, sequence (P41212 whole entry): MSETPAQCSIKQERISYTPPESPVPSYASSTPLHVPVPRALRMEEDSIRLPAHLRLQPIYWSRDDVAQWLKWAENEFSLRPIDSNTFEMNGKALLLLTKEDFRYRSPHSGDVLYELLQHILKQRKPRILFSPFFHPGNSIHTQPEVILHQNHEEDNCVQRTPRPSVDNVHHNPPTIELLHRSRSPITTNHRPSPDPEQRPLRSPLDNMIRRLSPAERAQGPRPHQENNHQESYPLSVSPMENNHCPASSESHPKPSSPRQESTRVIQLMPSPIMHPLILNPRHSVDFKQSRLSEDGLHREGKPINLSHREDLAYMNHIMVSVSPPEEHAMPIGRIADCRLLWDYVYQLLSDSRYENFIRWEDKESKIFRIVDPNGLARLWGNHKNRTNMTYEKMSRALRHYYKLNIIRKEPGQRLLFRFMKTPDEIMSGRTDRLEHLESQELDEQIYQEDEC
HSF1, sequence (Q00613 whole entry): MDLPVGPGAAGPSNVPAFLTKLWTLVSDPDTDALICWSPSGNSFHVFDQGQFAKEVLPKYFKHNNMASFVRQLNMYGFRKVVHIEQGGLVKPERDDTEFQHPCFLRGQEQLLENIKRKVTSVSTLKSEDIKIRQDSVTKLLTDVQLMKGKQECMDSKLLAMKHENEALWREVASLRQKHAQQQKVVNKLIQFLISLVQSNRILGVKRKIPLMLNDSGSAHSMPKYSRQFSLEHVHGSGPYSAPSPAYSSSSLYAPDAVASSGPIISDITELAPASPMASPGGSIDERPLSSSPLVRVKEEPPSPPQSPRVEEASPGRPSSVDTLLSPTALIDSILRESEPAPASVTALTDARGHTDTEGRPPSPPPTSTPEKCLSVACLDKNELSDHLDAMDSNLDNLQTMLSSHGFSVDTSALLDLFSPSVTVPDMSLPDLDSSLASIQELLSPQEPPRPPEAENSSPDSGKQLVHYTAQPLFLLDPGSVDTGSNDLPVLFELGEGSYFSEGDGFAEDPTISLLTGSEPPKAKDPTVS
ETV5, sequence (P41161 whole entry): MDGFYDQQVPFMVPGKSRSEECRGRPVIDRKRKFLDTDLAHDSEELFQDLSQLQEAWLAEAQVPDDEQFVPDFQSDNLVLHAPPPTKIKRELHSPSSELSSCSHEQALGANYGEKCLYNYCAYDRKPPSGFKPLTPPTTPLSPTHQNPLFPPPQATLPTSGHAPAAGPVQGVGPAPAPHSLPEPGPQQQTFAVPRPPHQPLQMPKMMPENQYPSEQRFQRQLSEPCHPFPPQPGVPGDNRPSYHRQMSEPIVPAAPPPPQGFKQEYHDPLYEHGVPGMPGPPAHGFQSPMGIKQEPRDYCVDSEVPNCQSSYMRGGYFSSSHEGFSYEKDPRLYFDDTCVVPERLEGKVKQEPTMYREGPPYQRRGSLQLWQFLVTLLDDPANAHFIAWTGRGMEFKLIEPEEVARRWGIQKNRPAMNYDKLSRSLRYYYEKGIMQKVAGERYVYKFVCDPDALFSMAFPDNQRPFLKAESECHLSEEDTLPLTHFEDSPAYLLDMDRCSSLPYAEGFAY

Q: CCCCCT was tested. Which binding signal (FEV) did it give?
A: 1.18 fold enrichment (6-mer frequency, TF over GST control)

Q: And the binding signal (ETV5)?
A: 1.29 fold enrichment (6-mer frequency, TF over GST control)

Q: And the binding signal (HSF1)?
A: 1.02 fold enrichment (6-mer frequency, TF over GST control)

Q: What about the binding signal (SPIC) of the same sequence?
A: 1.31 fold enrichment (6-mer frequency, TF over GST control)

Q: And the binding signal (ELF4)?
A: 1.35 fold enrichment (6-mer frequency, TF over GST control)

Q: What about the binding signal (ELK4) of the same sequence?
A: 1.58 fold enrichment (6-mer frequency, TF over GST control)

Q: And the binding signal (ETV2)?
A: 1.17 fold enrichment (6-mer frequency, TF over GST control)

Q: And the binding signal (ELF3)?
A: 1.39 fold enrichment (6-mer frequency, TF over GST control)

Q: What about the binding signal (CRX) of the same sequence?
A: 1.07 fold enrichment (6-mer frequency, TF over GST control)

Q: What about the binding signal (ETV1) of the same sequence?
A: 1.2 fold enrichment (6-mer frequency, TF over GST control)

Q: And the binding signal (ERF)?
A: 1.38 fold enrichment (6-mer frequency, TF over GST control)

Q: And the binding signal (ETV3L)?
A: 1.23 fold enrichment (6-mer frequency, TF over GST control)

Q: What about the binding signal (ETS2) of the same sequence?
A: 1.14 fold enrichment (6-mer frequency, TF over GST control)

Q: And the binding signal (SPDEF)?
A: 1.05 fold enrichment (6-mer frequency, TF over GST control)

Q: And the binding signal (ETV7)?
A: 1.17 fold enrichment (6-mer frequency, TF over GST control)

Q: What about the binding signal (ELF5) of the same sequence?
A: 1.37 fold enrichment (6-mer frequency, TF over GST control)

Q: What about the binding signal (ETV3) of the same sequence?
A: 1.27 fold enrichment (6-mer frequency, TF over GST control)

Q: And the binding signal (ETV6)?
A: 1.15 fold enrichment (6-mer frequency, TF over GST control)
